Source: PubChem BioAssay (EPA / NIEHS)
Active and inactive are the calls of the source. How the source made its calls: active means hit-call score of the fitted dose curve at least 0.9, where 1 is the maximum; inactive means score below 0.9.

How the values were obtained:
Settings in all cases: mRNA level, 48 h; actives raise or lower the signal
[1] = read-out: Tumor necrosis factor receptor superfamily member 6 (Homo sapiens) (UniProt P25445); assay: LTEA_HepaRG_FAS: Life Technologies and Expression Analysis (LTEA) Assay for Fas cell surface death receptor (FAS) using HepaRG (AID 2283447)
Procedure, shortened: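 FAS transcript level was measured by TaqMan qRT-PCR against three housekeeping genes after 48 h chemical exposure. Cells were HepaRG, 0.5% DMSO vehicle, with a top concentration of 100 uM and half-log dilutions over eight points, in duplicate.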

[2] = read-out: Fatty acid synthase (Homo sapiens) (UniProt P49327); assay: LTEA_HepaRG_FASN: Life Technologies and Expression Analysis (LTEA) Assay for Fatty Acid Synthase (FASN) using HepaRG (AID 2283448)
Procedure, shortened: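 Differentiated human HepaRG cells were exposed for 48 h in serum-free induction medium to eight half-log concentrations up to 100 uM in 0.5% DMSO, in duplicate. FASN mRNA was quantified by TaqMan qRT-PCR, normalized to ACTB/GAPDH/POLR2A, and fitted bidirectionally against DMSO.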

[3] = read-out: Cyclin D2 (CCND2), CCND2 (gene 894); assay: LTEA_HepaRG_CCND2: Life Technologies and Expression Analysis (LTEA) Assay for Cyclin D2 (CCND2) using HepaRG (AID 2283449)
Procedure, shortened: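 Read-out is CCND2 mRNA level measured by qRT-PCR in human HepaRG liver cells and normalised to three housekeeping genes. Chemicals were applied for 48 h at up to 100 uM, with gain or loss fitted relative to 0.5% DMSO.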

[4] = read-out: Cyclin Dependent Kinase Inhibitor 1A (CDKN1A), CDKN1A (gene 1026); assay: LTEA_HepaRG_CDKN1A: Life Technologies and Expression Analysis (LTEA) Assay for Cyclin Dependent Kinase Inhibitor 1A (CDKN1A) using HepaRG (AID 2283450)
Procedure, shortened: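 Gain or loss of CDKN1A transcript is scored by bidirectional fitting against 0.5% DMSO vehicle. Human HepaRG cultures receive chemicals for 48 h across an 8-point series peaking at 100 uM; expression comes from qRT-PCR.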

[5] = read-out: Cyclin D1 (CCND1), CCND1 (gene 595); assay: LTEA_HepaRG_CCND1: Life Technologies and Expression Analysis (LTEA) Assay for Cyclin D1 (CCND1) using HepaRG (AID 2283451);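 on AC50: TaqMan qRT-PCR transcript level normalised to ACTB GAPDH and POLR2A housekeeping genes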
Procedure, shortened: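 Expression change is measured by qRT-PCR in HepaRG cells after 48 h treatment across eight concentrations topping at 100 uM, with duplicate wells and DMSO (0.5%) serving as baseline for bidirectional fitting.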

[6] = read-out: catalase (CAT), CAT (gene 847); assay: LTEA_HepaRG_CAT: Life Technologies and Expression Analysis (LTEA) Assay for catalase (CAT) using HepaRG (AID 2283452)
Procedure, shortened: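 Expression of CAT was quantified by TaqMan qRT-PCR with ACTB/GAPDH/POLR2A normalization after 48 h chemical exposure of HepaRG. Eight-point half-log series, top 100 uM, in 0.5% DMSO; gain or loss fitted against vehicle.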

[7] = read-out: flavin-containing dimethylaniline monooxygenases 3 (FMO3), FMO3 (gene 2328); assay: LTEA_HepaRG_FMO3: Life Technologies and Expression Analysis (LTEA) Assay for flavin-containing dimethylaniline monooxygenases 3 (FMO3) using HepaRG (AID 2283453)
Procedure, shortened: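 HepaRG, 48 h exposure, 8-pt half-log series from 100 uM, 0.5% DMSO vehicle, duplicates; FMO3 transcript by Fluidigm TaqMan qRT-PCR, housekeeping-normalized; gain/loss fit vs DMSO.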

[8] = read-out: Cytochrome P450 (CYP1A1), CYP1A1 (gene 1543); assay: LTEA_HepaRG_CYP1A1: Life Technologies and Expression Analysis (LTEA) Assay for Cytochrome P450 (CYP1A1) using HepaRG (AID 2283454)
Procedure, shortened: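 Using HepaRG cultures with 0.5% DMSO as vehicle, eight-concentration exposures (max 100 uM) lasted 48 h. Transcript levels were measured by TaqMan qRT-PCR and normalized to ACTB, GAPDH and POLR2A.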

[9] = read-out: CFLAR gene, CFLAR (gene 8837); assay: LTEA_HepaRG_CFLAR: Life Technologies and Expression Analysis (LTEA) Assay for CFLAR gene using HepaRG (AID 2283455)
Procedure, shortened: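 HepaRG, 48 h exposure, 8-pt conc-response (100 uM top, half-log), 0.5% DMSO vehicle, duplicates. CFLAR expression by qRT-PCR; ACTB/GAPDH/POLR2A normalization; gain or loss fit vs DMSO baseline.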

[10] = read-out: Forkhead box O1 (FOXO1), FOXO1 (gene 2308); assay: LTEA_HepaRG_FOXO1: Life Technologies and Expression Analysis (LTEA) Assay for Forkhead box O1 (FOXO1) using HepaRG (AID 2283456)
Procedure, shortened: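 Readout is FOXO1 transcript level by multiplexed qRT-PCR against three housekeeping genes, curve-fitted in both directions relative to 0.5% DMSO vehicle. Human HepaRG cultures received chemicals for 48 h, up to 100 uM in half-log steps.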

Measured: AC50

Fatty acid synthase (Homo sapiens), sequence (P49327 whole entry, looked up): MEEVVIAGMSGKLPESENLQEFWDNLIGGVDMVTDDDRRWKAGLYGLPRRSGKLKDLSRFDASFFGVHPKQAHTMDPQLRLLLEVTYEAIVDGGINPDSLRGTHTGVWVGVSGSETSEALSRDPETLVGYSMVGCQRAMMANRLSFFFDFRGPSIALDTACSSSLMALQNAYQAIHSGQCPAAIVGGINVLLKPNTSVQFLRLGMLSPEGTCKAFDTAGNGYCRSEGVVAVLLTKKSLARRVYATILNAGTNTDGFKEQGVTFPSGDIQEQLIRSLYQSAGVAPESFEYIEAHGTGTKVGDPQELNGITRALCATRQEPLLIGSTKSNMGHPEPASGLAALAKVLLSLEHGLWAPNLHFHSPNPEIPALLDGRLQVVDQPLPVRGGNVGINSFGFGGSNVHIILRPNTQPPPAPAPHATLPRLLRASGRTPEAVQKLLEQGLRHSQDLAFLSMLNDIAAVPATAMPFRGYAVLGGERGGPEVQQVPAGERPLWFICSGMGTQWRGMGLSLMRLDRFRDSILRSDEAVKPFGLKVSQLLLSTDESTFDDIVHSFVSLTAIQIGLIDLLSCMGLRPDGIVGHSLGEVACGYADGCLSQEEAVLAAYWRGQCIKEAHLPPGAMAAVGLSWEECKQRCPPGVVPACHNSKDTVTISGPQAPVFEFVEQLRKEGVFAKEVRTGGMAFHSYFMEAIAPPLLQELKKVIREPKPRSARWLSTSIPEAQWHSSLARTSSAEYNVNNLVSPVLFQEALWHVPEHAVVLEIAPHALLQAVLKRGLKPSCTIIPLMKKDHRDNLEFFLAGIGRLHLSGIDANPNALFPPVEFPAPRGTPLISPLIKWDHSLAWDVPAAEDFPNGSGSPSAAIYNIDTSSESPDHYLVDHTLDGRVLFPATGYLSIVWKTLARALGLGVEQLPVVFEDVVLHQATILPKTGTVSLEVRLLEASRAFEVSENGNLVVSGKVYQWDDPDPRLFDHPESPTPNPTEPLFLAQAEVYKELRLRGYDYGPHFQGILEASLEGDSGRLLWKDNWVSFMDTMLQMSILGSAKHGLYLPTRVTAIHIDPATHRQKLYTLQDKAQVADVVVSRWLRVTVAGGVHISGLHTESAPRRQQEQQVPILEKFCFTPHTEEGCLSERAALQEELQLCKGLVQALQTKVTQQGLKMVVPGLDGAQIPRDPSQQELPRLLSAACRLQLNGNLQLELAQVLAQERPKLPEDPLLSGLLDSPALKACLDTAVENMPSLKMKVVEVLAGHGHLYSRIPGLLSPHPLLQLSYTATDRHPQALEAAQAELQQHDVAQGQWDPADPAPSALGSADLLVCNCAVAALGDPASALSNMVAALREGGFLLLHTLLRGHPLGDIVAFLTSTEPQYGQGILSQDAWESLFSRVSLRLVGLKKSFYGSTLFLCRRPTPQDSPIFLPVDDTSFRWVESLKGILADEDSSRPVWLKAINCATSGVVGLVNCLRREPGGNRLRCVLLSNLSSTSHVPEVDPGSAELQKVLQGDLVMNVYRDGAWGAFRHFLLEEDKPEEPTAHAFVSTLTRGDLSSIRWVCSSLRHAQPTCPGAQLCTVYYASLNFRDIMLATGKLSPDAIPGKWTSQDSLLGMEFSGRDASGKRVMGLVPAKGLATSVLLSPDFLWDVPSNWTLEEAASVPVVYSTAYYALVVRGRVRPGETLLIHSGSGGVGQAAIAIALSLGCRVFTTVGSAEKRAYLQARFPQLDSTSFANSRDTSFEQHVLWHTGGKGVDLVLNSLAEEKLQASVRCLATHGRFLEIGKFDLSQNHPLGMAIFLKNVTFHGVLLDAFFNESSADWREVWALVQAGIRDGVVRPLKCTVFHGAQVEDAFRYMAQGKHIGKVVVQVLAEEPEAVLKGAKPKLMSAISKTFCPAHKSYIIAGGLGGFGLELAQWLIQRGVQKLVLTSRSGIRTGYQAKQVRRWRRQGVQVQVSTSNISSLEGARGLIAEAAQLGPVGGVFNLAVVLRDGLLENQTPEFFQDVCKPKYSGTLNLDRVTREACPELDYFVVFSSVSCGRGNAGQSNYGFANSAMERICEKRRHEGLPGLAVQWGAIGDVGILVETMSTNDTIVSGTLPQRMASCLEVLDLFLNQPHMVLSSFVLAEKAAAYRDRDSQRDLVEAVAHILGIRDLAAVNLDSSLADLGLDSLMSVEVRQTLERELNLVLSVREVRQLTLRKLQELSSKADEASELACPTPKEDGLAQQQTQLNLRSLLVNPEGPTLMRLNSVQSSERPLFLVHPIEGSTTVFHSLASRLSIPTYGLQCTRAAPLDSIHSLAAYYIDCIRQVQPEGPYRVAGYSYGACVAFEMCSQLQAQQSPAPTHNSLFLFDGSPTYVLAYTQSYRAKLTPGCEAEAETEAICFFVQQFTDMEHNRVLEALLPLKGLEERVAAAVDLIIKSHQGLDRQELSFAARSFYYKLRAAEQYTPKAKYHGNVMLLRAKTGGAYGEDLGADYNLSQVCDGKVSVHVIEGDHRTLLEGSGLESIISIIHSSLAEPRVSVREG

CC(C)(C)OOC(C)(C)C
inactive: [1] | [2] | [3] | [4] | [5] | [6] | [7] | [8] | [9] | [10]

O=P1(N(CCCl)CCCl)NCCCO1 (stereo not drawn)
inactive: [1] | [2] | [3] | [4] | [5] | [6] | [7] | [9] | [10]
active: [8] 50 µM

CCOC(=O)c1ccccc1C(=O)OCC
inactive: [1] | [2] | [3] | [4] | [5] | [6] | [7] | [9] | [10]
active: [8] 74 µM

CCOP(=S)(OCC)SCSCC
active: [8] 66.7 µM
inactive: [1] | [2] | [4] | [5] | [6] | [7] | [9] | [10]

CC(C)(C)c1ccc(O)cc1
inactive: [1] | [2] | [3] | [4] | [5] | [6] | [7] | [9] | [10]

CCOP(=S)(Oc1ccc([N+](=O)[O-])cc1)c1ccccc1 (stereo not drawn)
inactive: [1] | [2] | [3] | [4] | [5] | [6] | [7] | [9] | [10]
active: [8] 14.3 µM

O=[N+]([O-])c1ccccc1
active: [8] 50 µM
inactive: [2] | [3] | [4] | [5] | [6] | [7] | [9] | [10]

CCCCCCCc1ccc(O)cc1
inactive: [1] | [2] | [4] | [5] | [6] | [7] | [8] | [9] | [10]

Cc1cccc(N)c1
inactive: [2] | [3] | [4] | [5] | [6] | [7] | [9] | [10]
active: [8] 50.2 µM

c1ccc2c(c1)Nc1ccccc1S2
inactive: [1] | [4] | [6] | [7] | [9] | [10]
active: [2] 50 µM | [5] 67.9 µM | [8] 86.5 µM

CCCCN(CCCC)SN(C)C(=O)Oc1cccc2c1OC(C)(C)C2
inactive: [1] | [2] | [3] | [4] | [5] | [6] | [7] | [9] | [10]
active: [8] 50 µM

CCC1(c2ccccc2)C(=O)N=C(O)NC1=O (stereo not drawn)
inactive: [1] | [2] | [3] | [4] | [5] | [6] | [7] | [9] | [10]
active: [8] 64.3 µM

CSC(C)(C)C=NO
inactive: [1] | [2] | [4] | [5] | [6] | [7] | [8] | [9] | [10]

COCCOCCO
inactive: [1] | [2] | [4] | [5] | [6] | [7] | [8] | [9] | [10]

c1ccc(OP(Oc2ccccc2)Oc2ccccc2)cc1
active: [8] 77.3 µM
inactive: [1] | [2] | [3] | [4] | [5] | [6] | [7] | [9] | [10]

Nc1ccc2ccccc2c1
inactive: [1] | [4] | [5] | [6] | [7] | [9] | [10]
active: [2] 10.6 µM | [8] 23.5 µM

CCCCN(CCCC)N=O
inactive: [1] | [2] | [3] | [4] | [5] | [6] | [7] | [8] | [9] | [10]

CCC(C)(C)c1ccc(O)cc1
inactive: [1] | [3] | [4] | [5] | [6] | [7] | [8] | [9] | [10]

O=[N+]([O-])c1ccc(Cl)c(Cl)c1
active: [8] 5.16 µM
inactive: [1] | [2] | [3] | [4] | [5] | [6] | [7] | [9] | [10]

CCOc1ccc(C(C)(C)COCc2cccc(Oc3ccccc3)c2)cc1
inactive: [1] | [2] | [4] | [5] | [6] | [7] | [9] | [10]
active: [8] 41 µM

ClC(Cl)c1ccccc1
inactive: [1] | [2] | [3] | [4] | [5] | [6] | [7] | [9] | [10]
active: [8] 50 µM

Cc1ccc(O)cc1C
inactive: [1] | [2] | [3] | [4] | [5] | [6] | [7] | [9] | [10]
